Tb PYK inh – qHTS of Trypanosoma Brucei Inhibitors; hit rate 0.12% among 410,000; Potency, µM (series often up to 76.8 µM), actives largely listed as inhibitors; TbPYK enzyme, Kinase-Glo Plus ATP luminescence, 45 min; AID 624173, 2012; note: nearly all actives have a fitted effect of over 50% in size
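Luminescent Kinase-Glo Plus end-point after 45 min room-temperature reaction of T. brucei pyruvate kinase started with 130 uM ADP (final). Buffer TEA 50 mM pH 7.2 with KCl, MgCl2, BSA, Tween-20; titration-based qHTS with fitted concentration-effect curves.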
RE007 growth inh – qHTS Assay for Inhibitors of the HIV-1 protein Vpr. S. pombe RE007 Vpr strain, BacTiter-Glo ATP luminescence, 24 h. Potency, µM (highest dose often 92.2 µM), most hits filed as inhibitors. AID 651644, 2012. hit rate 0.21% among 360,000; active = well fitted falling curve with a large enough effect; inconclusive = small, poorly fitted or top-dose-only effect; inactive = no such curve, though single readings can be large or run the other way; note: nearly all actives have a fitted effect of over 50% in size
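Fission yeast RE007 carrying one integrated HIV-1 vpr copy, seeded at OD 0.01 in PMG+AL medium with 23 nL pinned compound. Grown 24 h at 30 degrees; viability read by BacTiter-Glo luminescence after 5 min.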
Cycloheximide cs – Cycloheximide Counterscreen for Small Molecule Inhibitors of Shiga Toxin. AID 2314, 2010. max response, %. hit rate 12% among 300,000. cell reporter, cycloheximide protein synthesis inhibition counterscreen; in the data active = max response mostly above about 13%, no sharp cut-off; inactive = mostly below about 14%; note: read at 38.3 µM for the half of the compounds with a filed dose
Shiga toxin inh – A qHTS for Small Molecule Inhibitors of Shiga Toxin | hit rate 9.2% among 290,000 | Vero cells, Shiga toxin protein synthesis inhibition reporter | inhibition, % at 38.7 µM; in the data active = inhibition mostly above about 28%, no sharp cut-off; inactive = mostly below about 43%
Giardia FBPA inh – qHTS Assay for Inhibitors of Fructose-1,6-bisphosphate Aldolase from Giardia Lamblia; purified Giardia FBPA; Potency, µM (top dose mostly 59.6 µM), usual class: inhibitors; hit rate 0.71% among 290,000; note: nearly all actives have a fitted effect of over 55% in size
Target sequence (A8B2U2 whole entry, looked up): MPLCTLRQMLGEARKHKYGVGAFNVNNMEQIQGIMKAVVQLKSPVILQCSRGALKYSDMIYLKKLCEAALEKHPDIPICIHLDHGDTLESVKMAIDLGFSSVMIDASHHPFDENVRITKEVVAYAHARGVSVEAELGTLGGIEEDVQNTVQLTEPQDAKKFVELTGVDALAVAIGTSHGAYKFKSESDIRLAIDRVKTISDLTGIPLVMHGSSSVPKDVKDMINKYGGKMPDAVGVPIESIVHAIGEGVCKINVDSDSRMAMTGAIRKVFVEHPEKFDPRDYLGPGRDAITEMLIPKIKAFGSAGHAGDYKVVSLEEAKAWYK
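40 nM FBPA preincubated 10 min at RT with compound (up to 57.5 uM final), then substrate plus GAPDH/TPI/NAD/arsenate coupling and diaphorase/resazurin added. Fluorescence read after 20 min at RT, 525/598 nm.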
LmPK inhibitor – qHTS Assay for Inhibitors of Leishmania Mexicana Pyruvate Kinase (LmPK); Q27686; purified LmPK, Kinase-Glo ATP luminescence, 1 h; Potency, µM (titrated, usually from 57.5 µM), hits mostly inhibitors; hit rate 0.37% among 290,000
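Screened at intermediate enzyme activity to detect both inhibitors and activators: LmPK at 0.1 nM, with a 0.5 nM enzyme column as activation reference. PEP 0.5 mM, ADP 0.1 mM; ATP detected by luminescence after 1 h.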
Each line names hits and unclear results; the compound was inactive in the other large screens. Many of the other results were omitted from the sample, so hits are more common in it than they were. Unless noted, calls come from the whole dose curve; as a rule, active = well fitted curve in the direction sought with a large enough effect; inconclusive = small, poorly fitted or top-dose-only effect, or another doubt; inactive = no such curve, though single readings can be large; an effect the other way counts as inactive or inconclusive.

O=C(Nc1ccc2ccccc2c1)c1cnccn1	Cycloheximide cs 28.9, Shiga toxin inh 84.8
O=C(/C=C/NCC(=O)c1ccccc1)c1ccc(Br)cc1	Shiga toxin inh 45
Cc1cc(C(=O)NCc2csc(-c3ccccc3)n2)no1	Cycloheximide cs 51.1, Shiga toxin inh 95.4 (no result: Giardia FBPA inh)
CN(c1nc2ccccc2nc1Cl)S(=O)(=O)c1ccccc1	Cycloheximide cs 27.0, Shiga toxin inh 44.6
Cc1ccc(NC(=O)C2CCN(C(=O)NC3CCCCC3)CC2)c(C)c1	none
CCSc1nc2n(n1)C(c1ccc(CC)cc1)C(C(=O)Nc1ccccc1OC)=C(C)N2 (stereo unspecified)	none (no result: RE007 growth inh, Cycloheximide cs, Shiga toxin inh, Giardia FBPA inh, LmPK inhibitor)
CC1(C)CC(=O)C(C=Nc2ccc(O)cc2)=C(O)C1	Cycloheximide cs 18.0, Shiga toxin inh 35.6
Cc1cc(C)c2sc(NC(=O)c3ccc(S(=O)(=O)N4CCOCC4)cc3)nc2c1	none (no result: RE007 growth inh, Cycloheximide cs, Shiga toxin inh, Giardia FBPA inh, LmPK inhibitor)
CC(C)NC(=S)N/N=C/c1ccccc1[N+](=O)[O-]	Cycloheximide cs 22
Cc1ccn2c(c1)nc(=S)n2C(=O)c1ccco1	Cycloheximide cs 39, Shiga toxin inh 74, LmPK inhibitor inconclusive (no result: Tb PYK inh, RE007 growth inh)
CC(=O)Nc1ccc(NC(=S)NC(=O)/C=C/c2ccco2)cc1	none (no result: Shiga toxin inh)
Cn1nc(-c2ccccc2)c(/C=N/O)c1Cl	none
Cc1ccc(C(=O)N2CC(=O)Nc3ccc(Br)cc3C2c2ccc(F)cc2)cc1C (stereo unspecified)	none (no result: RE007 growth inh, Cycloheximide cs, Shiga toxin inh, Giardia FBPA inh, LmPK inhibitor)
O=C(/C=C\c1ccco1)Nc1nc(-c2ccccc2)cs1	Cycloheximide cs 71, Shiga toxin inh 78
Cc1ccc(N2C(=O)c3ccccc3C2C(=O)c2cc(C)ccc2O)cc1 (stereo unspecified)	Cycloheximide cs 40, Shiga toxin inh active
CCN(CC)CCCNC(=O)CN1C(=O)CCn2nc(-c3cn(C)c4ccccc34)cc21	none (no result: RE007 growth inh, Cycloheximide cs, Shiga toxin inh, Giardia FBPA inh, LmPK inhibitor)
c1ccc(-c2cc(N3CCCCC3)ncn2)cc1	Cycloheximide cs 41, Shiga toxin inh 62
Cc1cccc(-n2ncc3c(NC(C)C)ncnc32)c1	Cycloheximide cs 53, Shiga toxin inh 79
CCc1ccc(C(=O)c2cncc(Br)c2)cc1	Cycloheximide cs 35, Shiga toxin inh 49
CCCc1c(OCC(O)COc2ccc3c(=O)cc(C(=O)O)oc3c2CCC)ccc(C(C)=O)c1O (stereo unspecified)	none (no result: Tb PYK inh, RE007 growth inh, LmPK inhibitor)
COc1cc(/C=C/C(=O)O)cc(OC)c1	none
COC(=O)C1CCCCN1C(=O)CCc1nnc(CCc2c[nH]c3ccccc23)o1 (stereo unspecified)	none
COc1cccc(-c2nc(-c3ccc(-c4ccccc4)nc3OC)no2)c1	none (no result: RE007 growth inh, Cycloheximide cs, Shiga toxin inh, Giardia FBPA inh, LmPK inhibitor)
O=c1c2cnn(-c3ccccc3)c2ncn1CCc1ccccc1	Cycloheximide cs 23, Shiga toxin inh 49
O=C(NC1=NCCS1)c1ccc(C(F)(F)F)cc1	Cycloheximide cs 34, Shiga toxin inh 96
COc1ccc2c(c1)nc1n2CN(CC2CCCO2)CN1Cc1ccccc1 (stereo unspecified)	Cycloheximide cs 32, Shiga toxin inh 49 (no result: Tb PYK inh, RE007 growth inh)
O=C(O)CCC(=O)Nc1ccc(/C=C/C(=O)C2CC2)cc1	Cycloheximide cs 29
O=C(CCc1ccccc1)Nc1ccc(N2CCCCC2)cc1	Cycloheximide cs 33, Shiga toxin inh 93
O=C(Nc1cccnc1)c1cc(-c2ccc(Cl)cc2)on1	Cycloheximide cs 40, Shiga toxin inh 152
Cc1ccc(C(=O)c2c(N)c(-c3nc(-c4ccc5c(c4)OCO5)cs3)c3ccccn23)cc1C	none (no result: RE007 growth inh, Cycloheximide cs, Shiga toxin inh, Giardia FBPA inh, LmPK inhibitor)
O=C(O)c1ccc(-c2ccc(Cl)cc2Cl)o1	Giardia FBPA inh inconclusive
CCCOc1ccc(C2c3c(oc4ccccc4c3=O)C(=O)N2c2nnc(C(C)C)s2)cc1 (stereo unspecified)	none (no result: RE007 growth inh, Cycloheximide cs, Shiga toxin inh, Giardia FBPA inh, LmPK inhibitor)
COc1ccc2c(c1)CC(C(=O)NCc1ccc(F)cc1)CO2 (stereo unspecified)	none (no result: RE007 growth inh, Cycloheximide cs, Shiga toxin inh, Giardia FBPA inh, LmPK inhibitor)
c1ccc2nc(SCc3cn4ccccc4n3)cnc2c1	Cycloheximide cs 39.9, Shiga toxin inh 63.6
COc1cc(C(=O)Nc2nonc2-c2ccc(C)c(C)c2)cc(OC)c1OC	none (no result: RE007 growth inh, Cycloheximide cs, Shiga toxin inh, Giardia FBPA inh, LmPK inhibitor)
Cc1ccc(NC(=O)c2cccc(S(C)(=O)=O)c2)cc1	Cycloheximide cs 32.6, Shiga toxin inh 97.3
COc1ccc(/C=C\C(=O)Oc2cccc(/C=N/NC(=O)Cc3ccc(OC)c(OC)c3)c2)cc1	RE007 growth inh inconclusive, Cycloheximide cs 65, Shiga toxin inh 46
